# Source: PubChem
# Shown are actives, neighbours in structure and some others; about 6.9% of the full set was active somewhere.
# BAZ2B inh – qHTS Assay for Inhibitors of BAZ2B. Bromodomain adjacent to zinc finger domain protein 2B (Homo sapiens), Q9UIF8. AID 504333, 2011. Potency, µM (doses to about 114 µM), for the others: at the top dose activity change, negative = inhibition, hits mostly inhibitors. AlphaScreen BAZ2B-H3K14Ac peptide displacement. 360,000 tested, 4.4% active; also: % is scaled to controls: 0 for no effect and ±100 for the full control effect; nearly all actives have a fitted effect of over 60% in size
#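 AlphaScreen displacement of biotin-H3(5-23)K14Ac peptide (50 nM final) from BAZ2B (50 nM final) in PBS pH 7.4, 0.01% Tween-20; complex preformed 30 min RT, then compounds (top 110 uM) 30 min RT, beads 20 min dark.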
# HP1b chromo inh – HTS for Inhibitors of HP1-beta Chromodomain Interactions with Methylated Histone Tails | Chromobox protein homolog 1 (Homo sapiens), P83916 | AlphaScreen HP1-beta / biotin-H3K9me3 peptide binding | Potency, µM (top dose mostly 114 µM), for the others: at the highest dose activity change, negative = inhibition, actives largely listed as inhibitors | 390,000 tested, 0.56% active | AID 540317, 2011; also: nearly all actives have a fitted effect of over 70% in size
#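 AlphaScreen: HP1-beta (50 nM) preformed 30 min with biotin-H3(1-18)K9me3 peptide (50 nM) in PBS pH 7.4, 0.01% Tween-20. Compound added for 30 min at RT, then streptavidin donor/nickel chelate acceptor beads (10 ug/mL) for 30 min.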
# JMJD2A Tudor – qHTS Assay for Inhibitors of JMJD2A-Tudor Domain | Potency, µM (series often up to 114 µM), inactives show top-dose activity change, negative = inhibition, most hits filed as inhibitors | 390,000 tested, 4.4% active | AID 504339, 2011 | AlphaScreen JMJD2A-Tudor / H3K4me3 peptide binding | Lysine-specific demethylase 4A (Homo sapiens), O75164; also: % is scaled to controls: 0 for no effect and ±100 for the full control effect; nearly all actives have a fitted effect of over 50% in size
# Target sequence (O75164 whole entry, looked up, the tested form may be a part): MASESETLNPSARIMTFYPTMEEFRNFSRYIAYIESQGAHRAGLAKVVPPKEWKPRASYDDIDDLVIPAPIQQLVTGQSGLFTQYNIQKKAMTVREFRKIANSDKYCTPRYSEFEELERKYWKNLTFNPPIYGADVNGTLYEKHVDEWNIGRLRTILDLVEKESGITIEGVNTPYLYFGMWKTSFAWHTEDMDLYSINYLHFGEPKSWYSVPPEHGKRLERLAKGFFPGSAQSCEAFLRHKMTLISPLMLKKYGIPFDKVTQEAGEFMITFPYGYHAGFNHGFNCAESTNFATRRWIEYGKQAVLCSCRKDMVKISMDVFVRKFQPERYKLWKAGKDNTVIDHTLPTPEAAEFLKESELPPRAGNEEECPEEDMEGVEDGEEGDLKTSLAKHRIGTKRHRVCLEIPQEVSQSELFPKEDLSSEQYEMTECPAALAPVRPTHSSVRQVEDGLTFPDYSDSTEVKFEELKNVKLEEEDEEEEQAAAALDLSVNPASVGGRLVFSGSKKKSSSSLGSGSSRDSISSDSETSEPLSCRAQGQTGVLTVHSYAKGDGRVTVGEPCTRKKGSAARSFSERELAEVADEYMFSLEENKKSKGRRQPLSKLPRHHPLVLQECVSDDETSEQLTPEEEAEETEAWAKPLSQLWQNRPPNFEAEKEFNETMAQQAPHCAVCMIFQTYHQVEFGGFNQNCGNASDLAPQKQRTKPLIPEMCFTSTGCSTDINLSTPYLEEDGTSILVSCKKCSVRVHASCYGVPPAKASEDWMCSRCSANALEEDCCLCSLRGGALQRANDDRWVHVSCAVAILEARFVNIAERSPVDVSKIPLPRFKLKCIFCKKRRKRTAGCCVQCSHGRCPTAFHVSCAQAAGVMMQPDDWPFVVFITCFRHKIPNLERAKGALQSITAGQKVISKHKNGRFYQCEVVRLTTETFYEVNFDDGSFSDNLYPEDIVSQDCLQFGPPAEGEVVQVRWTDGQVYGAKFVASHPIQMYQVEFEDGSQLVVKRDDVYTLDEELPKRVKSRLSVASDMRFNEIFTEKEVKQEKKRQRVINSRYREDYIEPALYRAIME
# PLK1 PBD inh – qHTS for Inhibitors of PLK1-PDB (polo-like kinase 1 - polo-box domain): Primary Screen | Serine/threonine-protein kinase PLK1 (Homo sapiens), P53350 | Plk1 PBD binding of FITC phosphopeptide, fluorescence polarization | Potency, µM, without a hit: max response, negative = inhibition, actives largely listed as inhibitors | 360,000 tested, 2.8% active; also: series mostly up to about 57 µM; % is scaled to controls: 0 for no effect and ±100 for the full control effect; nearly all actives have a fitted effect of over 65% in size
# VDR inhibitor – Inhibitors of the vitamin D receptor (VDR): qHTS; Vitamin D3 receptor (Homo sapiens), P11473; VDR-SRC2-3 peptide fluorescence polarization, 2 h; Potency, µM, inactives show max response, negative = inhibition, most hits filed as inhibitors; 400,000 tested, 0.93% active; AID 504847, 2011; also: % is scaled to controls: 0 for no effect and ±100 for the full control effect
#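 VDR–SRC2-3 interaction, FP format. Cmpds 23 nl via pintool, brief spin, 2 h ambient incubation.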
# L3MBTL1 block – qHTS Assay for the Inhibitors of L3MBTL1; Potency, µM (titrated, usually from 57.1 µM), for inactives: at the highest dose activity, negative = inhibition, most hits filed as inhibitors; 230,000 tested, 0.66% active; AID 485360, 2010; Lethal(3)malignant brain tumor-like protein 1 (Homo sapiens), Q9Y468; AlphaScreen L3MBTL1–H3K9me1 peptide binding; also: % is scaled to controls: 0 for no effect and ±100 for the full control effect; nearly all actives have a fitted effect of over 60% in size
#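 Read-out is AlphaScreen signal from streptavidin donor and nickel chelate acceptor beads (10 ug/mL final each) bridging L3MBTL1 (50 nM) and biotinylated K9-monomethylated H3(1-15) peptide (75 nM), after 30 min compound exposure at room temperature.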
# Active calls of the source: *; u = inconclusive; x = not tested or not shown; [ ] = another dose, or the depositor's remark. Calls follow the shape of the dose curve; as a rule, active = well fitted curve in the direction sought with a large enough effect; inconclusive = small, poorly fitted or top-dose-only effect, or another doubt; inactive = no such curve, though single readings can be large; an effect the other way counts as inactive or inconclusive. Potency is read from the fitted curve at half-maximal effect.
SMILES,BAZ2B inh,HP1b chromo inh,JMJD2A Tudor,PLK1 PBD inh,VDR inhibitor,L3MBTL1 block
COc1ccc(-c2n[nH]c(=S)nc2-c2ccc(OC)cc2)cc1,u,13.3%,-33.5%,-16.1%,-17.3%,x
Cc1csc(NC(=O)CSc2sc3c(O)cc(=O)[nH]c3c2C#N)n1,u,-27.2%,-31.4%,u,18.7%,x
O=C1C(Cl)=C(Nc2ccccc2)C(=O)c2ccccc21,u,-1.6%,-18.1%,-15.0%,3.4%,-12.4%
Cc1c(C(=O)Nc2ccc(F)cc2F)oc2ccc3c(c12)C(=O)CC(C)(C)O3,u,17.6%,-14.7%,x,-0.1%,x
O=C(Oc1c(CN2CCOCC2)cc(Cl)c2cccnc12)c1cccs1,x,24.6%,u,-4.8%,1.1%,-85.1%
c1ccc(CN2CCN(CCOCCOc3cccc4ccccc34)CC2)cc1,22.4µM*,20µM*,1.78µM*,-8.0%,14.6%,-9.5%
O=C(Nc1ccccc1)/C(=C/c1ccc2c(c1)OCO2)NC(=O)c1ccco1,-7.5%,34.7%,-4.7%,-11.8%,-6.2%,-1.4%
Cc1c(Cl)c(C(=O)N2CCCCCC2)nn1C,-6.6%,35.5%,-16.0%,-8.3%,-14.3%,x
O=C(O)c1cnc(-c2ccccc2)nc1Sc1ccccc1,u,39.4%,-1.5%[57.1 µM],u,4.4%,-21.9%
CCN1CCN(C(=O)c2ccccc2NC(=O)c2ccc(Cl)cc2)CC1,-7.9%,7.3%,-13.8%,-1.1%,22.0%,x
O=C(C#Cc1ccccc1)c1cccc([N+](=O)[O-])c1,u,20.1%,-13.6%,0.597µM*,u,x
COc1n[nH]c(C(=O)NCc2ccccc2)c1[N+](=O)[O-],-21.3%,60.5%,-12.1%,-9.1%,7.0%,-0.6%
Cc1cc2ccccc2n1-c1ccc(C(=O)N2CCC(C(=O)NCc3ccccc3Cl)CC2)s1,-17.1%,25.3%,-11.0%,x,0.7%,x
CN1CCC(=O)N(C(CSc2ccc(Br)cc2)Cc2ccccc2)CC1 (stereo unspecified),x,2.3%,-29.0%,x,u,x
Cc1ccc(N2C(=O)c3ccccc3C2=O)cc1,-9.9%,20.7%,0.0%,8.5%,10.0%,x
Cc1ccn2c(Nc3c(C)cccc3C)c(-c3ccc(Cl)s3)nc2c1,5.62µM*,u,u,x,-5.4%,x
COc1cc(C=C(c2nc3ccccc3s2)c2nc3ccccc3s2)cc(OC)c1O,22.4µM*,u,56.2µM*,-5.8%,5.0%,-27.2%
Cc1ccc(-c2ccc(=O)n(Cc3cccc(Br)c3)n2)cc1,41.4%,107.3%,79.0%,-0.1%,4.8%,x
CCC(=O)Nc1ccc(Cl)c(NC(=S)NC(=O)COc2ccccc2)c1,8.1%,-0.2%,-30.9%,26.7µM*,3.0%,4.9%
COc1ccc(OC)c(C(c2nnnn2CC2CCCO2)N2CCN(C)CC2)c1 (stereo unspecified),79.4µM*,17.4%,-13.7%,0.4%,-4.7%,x
Clc1cc(NCc2cccs2)ccc1N1CCOCC1,50.1µM*,-22.6%,u,-9.2%,8.2%,-6.2%
COc1ccc(OC)c(NC(=O)CCn2cccc2)c1,50.1µM*,-16.1%,-30.5%,-2.3%,-5.5%,-16.0%
O=C(NCSc1ccnc(SCNC(=O)c2ccccc2)n1)c1ccccc1,-9.0%,29.5%,-30.1%,-10.1%,-6.5%,3.4%
COC(=O)c1ccc2c(=O)n(NC(C)=O)c(=S)[nH]c2c1,50.1µM*,u,3.55µM*,-9.7%,5.3%,x
CCOc1cccc2sc(NC(=O)CS(=O)(=O)c3ccc(C)cc3)nc12,-4.0%,29.2%,-13.6%,x,16.1%,x
SMILES,BAZ2B inh,HP1b chromo inh,JMJD2A Tudor,PLK1 PBD inh,VDR inhibitor,L3MBTL1 block
Cc1cc(C)c(S(=O)(=O)NCC2CCC(C(=O)NCCc3ccccc3)CC2)c(C)c1 (stereo unspecified),4.2%,8.0%,8.0%,x,15.5%,x
C=CCn1c(CCC(O)CCCCC)n[nH]c1=S (stereo unspecified),3.6%,2.9%,17.8µM*,-4.5%,0.0%,7.1%
CCN(CC)C(=O)C1CCCN(Cc2sccc2C)C1 (stereo unspecified),28.2µM*,u,3.55µM*,4.7%,-2.0%,x
Cc1conc1NC(c1cccs1)c1ccc2cccnc2c1O (stereo unspecified),25.1µM*,x,x,x,x,u
Oc1ccc(Cl)c2cccnc12,x,9.2%,17.8µM*,4.2%,u,x
CCN1CCN(Cc2ccc(NC(=O)c3cc(NC(=O)c4cc(C)on4)cc(OC)c3)cc2C(F)(F)F)CC1,u,25.3%,u,-18.0%,-15.5%,-7.8%
CCn1c(C)[n+](CCOCC[n+]2c(C)n(CC)c3cc(Cl)c(Cl)cc32)c2cc(Cl)c(Cl)cc21,0.2%,-3.1%,22.4µM*,-2.9%,-4.1%,x
Cc1ccc(C)c(Nc2ncnc3onc(C)c23)c1,15.0%[57.1 µM],16.0%,-12.6%,x,9.5%,x
C=CCn1c(O)c(N=NC(=O)OC(C)(C)C)c2ccccc21,-4.2%,13.5%,-8.1%,-2.5%,9.7%,-5.2%
O=C1ON=C(c2ccccc2)/C1=C\c1ccco1,u,54.8%,-8.6%,9.47µM*,u,22.4µM*
O=c1nc2s/c(=C\c3ccc(-c4ccccc4[N+](=O)[O-])o3)c(=O)n2nc1-c1ccccc1,10µM*,30.6%,2.8%,u,-17.0%,2.24µM*
